An excerpt weighted towards active compounds, which were near 19% of everything screened.
IL1B secr inh: qHTS for Inhibitors of Inflammasome Signaling: IL-1-beta AlphaLISA Primary Screen. THP-1 LPS/ATP IL-1B secretion, AlphaLISA, 16 h; stronger effect = lower value. activity change, % at 57.5 µM. hit rate 4.7% among 360,000. AID 743279, 2014; in the data active = activity change below about -50%; inconclusive = mostly about -30% to -49%
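Secreted IL-1B measured by AlphaLISA bead assay after 16 h compound exposure of THP-1 cells; compounds (final up to 57.5 uM) added 1 h before LPS (250 ng/mL) and ATP (1.25 mM) stimulation; lower signal means less secretion.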
ELG1 repair inh: qHTS screen for small molecules that inhibit ELG1-dependent DNA repair in human embryonic kidney (HEK293T) cells expressing luciferase-tagged ELG1 | HEK293T ELG1-luciferase reporter, luminescence, 16 h; DNA damage induced by 5-fluorouridine | AID 504467, 2011 | hit rate 2.3% among 330,000 | Potency, µM (titrated, usually from 46.1 µM), for the others: at the top dose activity change, negative = inhibition, usual class: inhibitors; note: potency is the fitted concentration of half-maximal effect; nearly all actives have a fitted effect of over 55% in size
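DMSO vehicle served as the neutral condition. Each well held 2,000 cells given 5-fluorouridine plus compound; after 16 hr at 37 °C/5% CO2, ONE-Glo was added and luciferase measured 30 min later.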
HT1080 IDH1KD tx: qHTS for induction of synthetic lethality in tumor cells producing 2HG: qHTS for the HT-1080-IDH1KD cell line. HT-1080 IDH1 knockdown viability, ATP luminescence, 48 h. Potency, µM (titrated, usually from 46.1 µM), for inactives: top-dose activity, negative = toxicity, hits mostly cytotoxic. hit rate 2% among 360,000. AID 686971, 2013;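 note: potency is the fitted concentration of half-maximal effect; 0% = DMSO wells and -100% = cell-free medium wells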
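After a 2 h attachment period, IDH1KD HT-1080 cells took pin-transferred compound for 48 h at 37 °C; ATP-based luminescence after 10 min room-temperature reagent incubation reported viability.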
TDP1 cell CPT: qHTS for Inhibitors of human tyrosyl-DNA phosphodiesterase 1 (TDP1): qHTS in cells in presence of CPT; hit rate 12% among 420,000; chicken DT40 Tdp1-/-;hTDP1 cells + 20 nM CPT, ATP luminescence, 48 h; Potency, µM (highest dose often 46.2 µM), for inactives: top-dose activity change, negative = growth inhibition, most hits filed as inhibitors; note: potency is the fitted concentration of half-maximal effect; nearly all actives have a fitted effect of over 55% in size
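Cell growth measured by CellTiter-Glo luminescence after a minimum 48 h, 37 C compound exposure with 20 nM CPT in Tdp1-knockout DT40 cells stably expressing hTDP1, seeded 400/well; qHTS titration format.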
HT1080NT lethal: qHTS for induction of synthetic lethality in tumor cells producing 2HG: qHTS for the HT-1080-NT fibrosarcoma cell line. AID 686970, 2013. HT-1080-NT fibrosarcoma viability, CellTiter-Glo ATP luminescence, 48 h. Potency, µM (top dose mostly 46.1 µM), without a hit: top-dose activity, negative = less viability, hits mostly cytotoxic. hit rate 1.6% among 360,000;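 note: NT is the 2HG producing partner of a matched IDH1 knockdown line; potency is the fitted concentration of half-maximal effect; 0% = DMSO-treated cells and -100% = media-only wells without cells; nearly all actives have a fitted effect of over 55% in size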
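A 48-hour cytotoxicity screen used HT-1080-NT cells plated 2 hours before compound delivery. ATP-based CellTiter-Glo luminescence measured viability, normalized to DMSO and no-cell controls.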
DT40 TDP1 no CPT: qHTS for Inhibitors of human tyrosyl-DNA phosphodiesterase 1 (TDP1): qHTS in cells in absence of CPT | Potency, µM (highest dose often 46.2 µM), for the others: at the highest dose activity change, negative = growth inhibition, usual class: inhibitors | DT40 Tdp1-/- hTDP1 cells, no CPT, ATP luminescence, 48 h | hit rate 15% among 420,000; note: potency is the fitted concentration of half-maximal effect; nearly all actives have a fitted effect of over 55% in size
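Seeded 400 DT40-hTDP1 cells/well (vehicle DMSO, no 20 nM CPT); pinned compounds; ≥48 hr at 37 °C; CellTiter-Glo luminescence as viability measure.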
Active calls of the source: *; u = inconclusive; x = not tested or not shown; [ ] = remark or other dose. Unless noted, calls come from the whole dose curve; as a rule, active = well fitted curve in the direction sought with a large enough effect; inconclusive = small, poorly fitted or top-dose-only effect, or another doubt; inactive = no such curve, though single readings can be large; an effect the other way counts as inactive or inconclusive. Unless noted, % is set by controls: 0 for no effect and ±100 for the full control effect.

SMILES	IL1B secr inh	ELG1 repair inh	HT1080 IDH1KD tx	TDP1 cell CPT	HT1080NT lethal	DT40 TDP1 no CPT
CCOC(=O)c1sc(-c2ccccc2)cc1NC(=O)Nc1ccc([N+](=O)[O-])cc1	15	6.5µM*	12%	u	2%	21µM*
COc1ccc(CNc2ncnc3c2[nH]c2ccccc23)cc1	-108*	2.1µM*	21µM*	10µM*	16µM*	5.8µM*
Cc1ccc(C(=O)N(C)CC(=O)Nc2cccc(F)c2)cc1S(=O)(=O)N1CCCCC1	3	-6%	-6%	u	1%	u
Cc1cccc2cc(CN(CC3CCCO3)S(=O)(=O)c3ccccc3)c(=O)[nH]c12 (stereo not given)	-25	-22%	-4%	u	-2%	u
Fc1ccccc1CNc1nc(NCC2CC2)nc2ccsc12	-76*	x	21µM*	15µM*	23µM*	16µM*
CCCCSc1nnc(CNC(=O)C23CC4CC(CC(C4)C2)C3)n1Cc1ccccc1	u	-10%	-3%	16µM*	-8%	15µM*
CCOc1cc(CNC(=O)c2ccc(C)c(NC(=O)c3nsc4ccccc34)c2)ccc1OC	x	x	x	7.3µM*	x	7.3µM*
O=C(NC1CCCCCCC1)C1CCN(c2nc3ccccc3o2)CC1	-19	16µM*	-30%	u	u	16µM*
OCCCN=c1cc(-c2ccccc2)oc2ccc(Cl)cc12	-102*	u	u	u	u	18µM*
Cn1c(=O)c2c(nc(Br)n2CCc2ccccc2)n(C)c1=O	-2	u	1%[9.24 µM]	u	-5%	u
CN(C)c1cc2c(c(N(C)C)c1)C(=O)c1ccccc1C2=O	-50*	u	u	u	-18%	u
CS(=O)(=O)CCC(C(=O)Nc1cccc(C(F)(F)F)c1)N1Cc2ccccc2C1=O (stereo not given)	x	x	x	-10%	x	-18%
Cc1ccc(NC(=O)NCc2cccn2C)cc1C	-12	u	2%	18%	19%	u
Cc1ccc(-c2csc(/C(C#N)=C/c3ccccc3Cl)n2)cc1	x	x	x	1%	x	6%
O=C(O)CSc1nnc(COc2ccc(Br)cc2)n1-c1ccccc1	-6	u	-3%	-1%	-3%	-2%
CC(C)COc1cccc(C(=O)Nc2ccc(CN3CCOCC3)cc2)c1	-82*	u	u	23µM*	-15%	u
c1cncc(CNc2nc(-c3cccnc3)nc3ccccc23)c1	-5	-7%	-12%	u	1%	0%
C=C(C)CNC(=S)NNC(=O)CCn1c2ccc(Cl)cc2c2cc(Cl)ccc21	-100*	-18%	u	u	u	u
Nc1nc2ccccc2n1Cc1ccc(Cl)c(Cl)c1	-92*	-18%	u	u	u	u
COc1ccc(C(=O)NCC(c2ccccc2)N2CCCC2)cc1S(=O)(=O)N1CCOCC1 (stereo not given)	-13	9%	9%	-3%	-1%[9.24 µM]	9%
OCCNc1nc2ccccc2nc1NCCO	10	12%	6%	-16%	5%	-6%
COc1ccccc1CC(=O)N1CCC(n2nccc2NC(=O)C2CCOC2)CC1 (stereo not given)	-10	16%	0%	-2%	0%	9%
CN(C)S(=O)(=O)N1CCC(Oc2ccc(C(=O)N3C[C@@H]4CCC[C@H]3C4)cc2)CC1	13	x	-1%	16µM*	1%	u
O=C(c1cccc(OC2CCN(Cc3cc(F)cc(F)c3)CC2)c1)N1CCCC1	4	-4%	-5%	u	0%	u
CCN(CC)C(=O)CSc1nnc(-c2cc(-c3ccc(Cl)cc3)nc3ccccc23)o1	3	u	2%	-68%	18%	u
COc1cc(/C=C(\C#N)c2nc3ccccc3n2C)cc(OC)c1OC	x	x	x	29µM*	x	12µM*
Cc1cccc(N(Cc2cc3ccccc3[nH]c2=O)C(=O)c2ccco2)c1C	-6	9%	8%	26µM*	16%	-84%
CCOCCCNC(=O)CSc1nnc(-c2ccc(S(=O)(=O)N3CCCC3)cc2)n1C	5	-2%	-3%	8%	5%	-2%
CN1C(=O)CC(C)(c2ccccc2)C1=O (stereo not given)	x	x	x	-1%	x	-6%
CCc1ccccc1N(CC(=O)NC(C)(C)CC)C(=O)CCC(=O)Nc1nccs1	11	-5%	-2%	-14%	-1%	-11%

Assay outcomes deposited in PubChem by National Center for Advancing Translational Sciences (NCATS).
